Screening results: PubChem BioAssay, National Center for Advancing Translational Sciences (NCATS)
PLK1 PBD block: PLK1 (human) polo-box domain binding inhibition; Plk1 PBD binding of FITC phosphopeptide, fluorescence polarization; actives 2.8% (n = 360,000); Potency, µM, for the others: max response, negative = inhibition, hits mostly inhibitors; AID 720504; P53350; note: series mostly up to about 57 µM; % is set by controls: 0 for no effect and ±100 for the full control effect; nearly all actives have a fitted effect of over 65% in size
JMJD2A Tudor: JMJD2A Tudor domain (human) inhibition; O75164; AlphaScreen JMJD2A-Tudor / H3K4me3 peptide binding; Potency, µM (doses to about 114 µM), inactives show at the highest dose activity change, negative = inhibition, actives largely listed as inhibitors; actives 4.4% (n = 390,000); note: % is set by controls: 0 for no effect and ±100 for the full control effect; nearly all actives have a fitted effect of over 50% in size
Target sequence (O75164 whole entry, looked up, the tested form may be a part): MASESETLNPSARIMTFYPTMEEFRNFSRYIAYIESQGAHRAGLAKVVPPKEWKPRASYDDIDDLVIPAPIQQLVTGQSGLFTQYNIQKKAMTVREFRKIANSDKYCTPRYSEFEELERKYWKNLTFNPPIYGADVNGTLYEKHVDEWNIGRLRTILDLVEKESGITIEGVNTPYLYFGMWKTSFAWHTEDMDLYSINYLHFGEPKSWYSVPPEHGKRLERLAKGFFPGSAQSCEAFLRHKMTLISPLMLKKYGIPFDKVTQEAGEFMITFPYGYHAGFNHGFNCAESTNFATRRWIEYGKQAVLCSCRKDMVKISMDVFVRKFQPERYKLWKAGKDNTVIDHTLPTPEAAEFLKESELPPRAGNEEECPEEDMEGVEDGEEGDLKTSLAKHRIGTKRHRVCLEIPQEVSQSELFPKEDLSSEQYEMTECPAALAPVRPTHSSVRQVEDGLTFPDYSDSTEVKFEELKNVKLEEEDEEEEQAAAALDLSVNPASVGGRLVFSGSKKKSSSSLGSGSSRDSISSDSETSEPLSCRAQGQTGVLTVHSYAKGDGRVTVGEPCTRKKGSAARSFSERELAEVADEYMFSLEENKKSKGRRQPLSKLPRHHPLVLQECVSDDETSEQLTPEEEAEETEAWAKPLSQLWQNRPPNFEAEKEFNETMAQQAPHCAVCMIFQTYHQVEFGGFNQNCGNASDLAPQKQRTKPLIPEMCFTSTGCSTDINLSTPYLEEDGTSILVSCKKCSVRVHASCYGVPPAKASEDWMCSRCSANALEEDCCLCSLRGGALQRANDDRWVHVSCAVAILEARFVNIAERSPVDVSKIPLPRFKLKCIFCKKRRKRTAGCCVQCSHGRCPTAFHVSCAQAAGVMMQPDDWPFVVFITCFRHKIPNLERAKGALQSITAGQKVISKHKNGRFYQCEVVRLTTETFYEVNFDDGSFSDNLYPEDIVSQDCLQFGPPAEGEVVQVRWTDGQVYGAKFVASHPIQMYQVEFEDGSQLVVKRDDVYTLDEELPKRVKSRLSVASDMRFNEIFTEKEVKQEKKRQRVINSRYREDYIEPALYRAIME
HP1b chromo inh: HP1-beta chromodomain-methylated histone interaction inhibition; P83916; AID 540317; Potency, µM (top dose mostly 114 µM), without a hit: at the top dose activity change, negative = inhibition, usual class: inhibitors; actives 0.56% (n = 390,000); AlphaScreen HP1-beta / biotin-H3K9me3 peptide binding; note: nearly all actives have a fitted effect of over 70% in size
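Compound inhibition of the preformed complex between 50 nM HP1-beta and 50 nM biotinylated H3K9me3 peptide was read by AlphaScreen. Buffer was PBS pH 7.4 with 0.01% Tween-20. Incubations ran 30 min at room temperature, with 10 ug/mL donor/acceptor beads.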
BAZ2B block: blocks human BAZ2B; actives 4.4% (n = 360,000); AlphaScreen BAZ2B-H3K14Ac peptide displacement; Potency, µM (highest dose often 114 µM), for inactives: top-dose activity change, negative = inhibition, most hits filed as inhibitors; AID 504333; note: % is set by controls: 0 for no effect and ±100 for the full control effect; nearly all actives have a fitted effect of over 60% in size
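Protein-peptide AlphaScreen: BAZ2B 50 nM, b-H3K14Ac 50 nM, 1x PBS pH 7.4 + 0.01% Tween-20. Preincubation 30 min RT; cpd 30 min RT (top 110 uM); beads 20 min RT, light-protected.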
G9a block: blocks human histone lysine methyltransferase G9a. Potency, µM (top dose mostly 102 µM), inactives show at the top dose activity, negative = inhibition, hits mostly inhibitors. actives 8.8% (n = 350,000). G9a H3K9 monomethylation, AlphaScreen, 2 h. Q96KQ7; note: % is set by controls: 0 for no effect and ±100 for the full control effect; nearly all actives have a fitted effect of over 75% in size
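G9a (20 nM) was preincubated 15 min with compound, then reacted 2 h at room temperature with 500 nM biotin-H3K9 peptide and 20 µM SAM. Monomethyl-H3K9 detected by AlphaScreen using anti-H3K9me1 antibody.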
Sfp PPTase inh: blocks B. subtilis Sfp PPTase activity. Q9F4F7. Biochemical Sfp PPTase activity, qHTS. Potency, µM, without a hit: largest response in the series, negative = inhibition, hits mostly inhibitors. actives 3.5% (n = 310,000);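 note: the enzyme is Sfp with the accession as filed and its product quenches rhodamine fluorescence; 0% = enzyme reaction without inhibitor and -100% = no enzyme wells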
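With Hepes-Na pH 7.6 buffer containing 10 mM MgCl2, Sfp (15 nM) modified BHQ-2-YbbR (12.5 uM) using rhodamine-CoA (5 uM). Two reads 30 minutes apart at 525/598 nm yielded each well's rate.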
An asterisk follows results filed as active; ? = inconclusive; . = no result shown; [ ] = remark or other dose. This is a sample that favours compounds with a hit; in the whole collection about 12% have one here. Calls come from the whole dose curve; as a rule, active = well fitted curve in the direction sought with a large enough effect; inconclusive = small, poorly fitted or top-dose-only effect, or another doubt; inactive = no such curve, though single readings can be large; an effect the other way counts as inactive or inconclusive. Potency is the fitted concentration of half-maximal effect.

SMILES | PLK1 PBD block | JMJD2A Tudor | HP1b chromo inh | BAZ2B block | G9a block | Sfp PPTase inh
CCOc1ccc(C(=O)NN2C(=O)C3C4C=CC(O4)C3C2=O)cc1 (centres undefined) | -10% | -11% | 25% | 3% | 6.3µM* | 28µM*
COc1c(C)cccc1C(=O)NC(=S)Nc1ccccc1N1CCCC1 | -16% | 50µM* | -3% | ? | 32µM* | 9%
O=C(Cn1nnc(-c2ccc(F)cc2)n1)OCC(=O)c1ccccc1 | -7% | -9% | 38% | -13% | ? | 79µM*
N#C/C(=C/c1ccccc1Cl)c1nc2ccccc2c(=O)[nH]1 | . | -22% | 29% | -17% | -21%[59 µM] | .
CN(C)S(=O)(=O)c1ccc(C(=O)NCc2ccc3[nH]c4c(c3c2)CCCC4)cc1 | -1% | ? | -10% | ? | 45µM* | 8%
O=C(CSc1nnc(-c2ccncc2)n1-c1ccccc1)Nc1ccc(Br)cc1 | . | 11% | 4% | 3% | -7%[59 µM] | .
O=C(O)c1ccc(C=NN2CCCCCC2)cc1 | 0% | -17% | 20% | . | . | .
C/C(=N/NC(=O)CNC(=O)c1ccccc1F)c1ccc2c(c1)CCCC2 | 8.4µM* | 32µM* | -7% | 0% | -3% | 19%
CCOc1ccc(-c2nnc3ccc(SCC(=O)N4CCCCC4)nn23)cc1 | -20% | -9% | 66% | 8% | 35µM* | 14%
CN(C)S(=O)(=O)c1cccc(NC(=S)N/N=C/c2ccco2)c1 | -11% | -33% | -5% | -28% | -25% | 16%
Cc1ccc2cccc(OCC(=O)c3cc(C)n(Cc4ccco4)c3C)c2n1 | . | . | . | -36% | ? | 56µM*
Cc1cnc(C(=O)OCC(=O)c2c[nH]c3ccccc23)cn1 | 4% | -11% | 33% | 9% | -8%[12.7 µM] | .
O=C(CN1CC(=O)Oc2ccccc21)OCC(=O)c1ccc(F)cc1 | -14% | 10µM* | 39% | 8.9µM* | ? | 50µM*
CC1=NN(c2nc(-c3ccc(C)cc3)cs2)C(=O)C1N=Nc1cccc(C)c1 (centres undefined) | -7% | ? | ? | ? | ? | -9%
CCOc1ccc(N2C(=O)c3cccnc3C2Nc2ccc(C)c(C)c2)cc1 (centres undefined) | -1% | -20% | 3% | -31% | 89µM* | 11%
COC(=O)c1cc(N2C(=O)C3C(C2=O)C2(C)C=CC3(C)O2)ccc1Cl (centres undefined) | . | . | . | ? | ? | 7.9µM*
O=C(CCNC(=O)c1ccc(Br)o1)NCc1ccc(Cl)cc1 | -3% | -7% | 33% | -3% | -5% | 10%
Cc1ccc(S(=O)(=O)c2nc(-c3ccccc3)oc2SCC(=O)NCC2CCCO2)cc1 (centres undefined) | -18% | -31% | -2% | -3% | 45µM* | -4%
CCN(CC)C(=O)C1CCCN(Cc2cccc(Oc3ccccc3)c2)C1 (centres undefined) | 1% | 22µM* | 0% | -37% | 28µM* | 0%
O=C(Cc1ccccc1)Nc1nnc(-c2ccco2)s1 | -13% | -17% | 17% | ? | -17%[12.7 µM] | 6%
Cc1cc(C)c2c(CC(=O)N3CCN(c4cccc(Cl)c4)CC3)coc2c1 | . | -7% | 42% | -26% | -25%[59 µM] | .
COc1cc(OC)c(OC)cc1CN1CCN(Cc2ccco2)CC1 | -10% | 22µM* | -11% | 79µM* | 35µM* | -9%
CCC(c1nnc(SCc2nc3ccccc3s2)n1Cc1ccccc1)N(C)C (centres undefined) | -3% | -28% | 17% | -26% | 50µM* | -15%
N#C/C(=C\c1ccc(F)cc1)C(=O)NCC1CCCO1 (centres undefined) | . | -10% | 32% | 1% | ? | .
Cc1ccc(OCc2nnc(SCC(=O)c3ccccc3)n2Cc2ccco2)cc1 | -9% | ? | 5% | 2% | ? | -29%
O=C(N/N=C/c1cc(Cl)cc(Cl)c1O)c1ccncc1 | 8% | 22µM* | 49% | 10µM* | -4% | 15%
O=C(COC(=O)Cc1ccc(F)cc1)NCc1ccco1 | -16% | -15% | 54% | 50µM* | ? | 12%
CCCN1CCC(NC(=O)CC2C(=O)NCCN2Cc2cccc(OC)c2)CC1 (centres undefined) | -7% | -15% | 26% | 10% | 19% | 13%
